# Assay outcomes as filed in PubChem.
# G9a inh – inhibitors of human histone lysine methyltransferase G9a. Q96KQ7. G9a H3K9 monomethylation, AlphaScreen, 2 h. Potency, µM (highest dose often 102 µM), inactives show at the top dose activity, negative = inhibition, actives largely listed as inhibitors. hit rate 8.8% among 350,000. AID 504332; further: on the % scale 0 is the no-effect control and ±100 the full control effect; nearly all actives have a fitted effect of over 75% in size
#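 Using a bead-based AlphaScreen, monomethylated H3K9 product from 2 h room-temperature reactions (G9a 20 nM, peptide 500 nM, SAM 20 uM) was detected with 0.5 ug/mL rabbit anti-H3K9me1 antibody.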
# HP1b chromo inh – inhibitors of HP1-beta chromodomain binding to methylated histone tails; P83916; AlphaScreen HP1-beta / biotin-H3K9me3 peptide binding; Potency, µM (highest dose often 114 µM), for inactives: at the top dose activity change, negative = inhibition, most hits filed as inhibitors; hit rate 0.56% among 390,000; AID 540317; further: nearly all actives have a fitted effect of over 70% in size
#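 HP1-beta protein (50 nM final) preincubated 30 min at room temperature with biotinylated H3(1-18)K9me3 peptide (50 nM) in PBS pH 7.4, 0.01% Tween-20, then compound added for 30 min. AlphaScreen streptavidin donor/nickel chelate acceptor beads (10 ug/mL final), 30 min dark, luminescence read.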
# BAZ2B block – BAZ2B (human) inhibition; Potency, µM (top dose mostly 114 µM), without a hit: top-dose activity change, negative = inhibition, usual class: inhibitors; hit rate 4.4% among 360,000; Q9UIF8; AlphaScreen BAZ2B-H3K14Ac peptide displacement; AID 504333; further: on the % scale 0 is the no-effect control and ±100 the full control effect; nearly all actives have a fitted effect of over 60% in size
#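 Complex of BAZ2B and biotin-H3K14Ac (50 nM apiece) forms over 30 min at RT, then faces library compounds up to 110 uM for another 30 min; AlphaScreen beads added, 20 min dark incubation, luminescence read.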
# JMJD2A Tudor inh – blocks the human JMJD2A Tudor domain; AlphaScreen JMJD2A-Tudor / H3K4me3 peptide binding; O75164; hit rate 4.4% among 390,000; Potency, µM (top dose mostly 114 µM), for the others: at the top dose activity change, negative = inhibition, most hits filed as inhibitors; AID 504339; further: on the % scale 0 is the no-effect control and ±100 the full control effect; nearly all actives have a fitted effect of over 50% in size
# PLK1 PBD block – inhibitors of human PLK1 polo-box domain binding | AID 720504 | Potency, µM, inactives show max response, negative = inhibition, actives largely listed as inhibitors | hit rate 2.8% among 360,000 | Plk1 PBD binding of FITC phosphopeptide, fluorescence polarization; further: series mostly up to about 57 µM; on the % scale 0 is the no-effect control and ±100 the full control effect; nearly all actives have a fitted effect of over 65% in size
# VDR inh – blocks the human vitamin D receptor. Potency, µM, for inactives: max response, negative = inhibition, actives largely listed as inhibitors. VDR-SRC2-3 peptide fluorescence polarization, 2 h. AID 504847. hit rate 0.93% among 400,000. P11473; further: on the % scale 0 is the no-effect control and ±100 the full control effect
#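 Inhibition of the VDR/SRC2-3 peptide interaction is quantified by fluorescence polarization. Compounds (23 nl, pintool) incubate with the reagents for 2 hours at ambient room temperature.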
# The depositor's hits bear a star; ? = inconclusive; / = not tested or not shown; [ ] = remark or other dose. Hits are enriched below; roughly 11% of the tested compounds scored in any of these assays. The call rests on the fitted dose curve; in most records, active means well fitted curve in the direction sought with a large enough effect; inconclusive means small, poorly fitted or top-dose-only effect, or another doubt; inactive means no such curve, though single readings can be large; an effect the other way counts as inactive or inconclusive. Potency means the concentration at half of the fitted maximal effect.
SMILES,G9a inh,HP1b chromo inh,BAZ2B block,JMJD2A Tudor inh,PLK1 PBD block,VDR inh
Cc1ccc(/C([O-])=C(/C(=S)Nc2ccc(SC(F)F)cc2)[n+]2ccccc2)cc1[N+](=O)[O-],22.4µM*,-20.7%,?,?,-25.6%,?
C=CCSc1nnc(NC(=O)c2nc(SCC)ncc2Cl)s1,7.94µM*,12.1%,-26.8%,-18.0%,-7.7%,-6.0%
CCc1noc(C)c1C(=O)OCC(=O)c1ccccc1OC,-8.2%,71.7%,22.7%,0.0%,-2.8%,-4.6%
COc1ccc(CCNc2nc3ccccc3n3cnnc23)cc1OC,20.8%,28.9%,-1.5%,-8.9%,0.1%,-1.8%
Fc1ccccc1CSc1nnc(-c2cnccn2)n1Cc1ccco1,-15.9%[59 µM],8.0%,-20.9%,-24.1%,-1.1%,-12.7%
CCC(=O)c1ccc(OCC(=O)OCC(=O)Nc2c(C)n(C)n(-c3ccccc3)c2=O)cc1,-33.3%,36.7%,2.3%,-8.6%,-5.1%,-18.2%
COc1ccc(C(=O)NCC(=O)OCC(=O)c2ccccc2Br)cc1OC,/,/,/,/,2.8%,/
O=C(CN1CCCCCC1)N/N=C/c1cccs1,2.4%,-28.3%,79.4µM*,3.16µM*,-2.4%,0.6%
CCCOC(=O)c1c(-c2ccc(OC)cc2)oc2ccc(-c3ccc(OC)nc3)cc12,?,71.6%,15.8%,-10.7%,37.7µM*,-29.1%
Cn1c(O)c(/C=C2\C=Nc3ccccc32)sc1=Nc1ccc(C(=O)O)cc1,35.5µM*,20.6%,50.1µM*,-33.7%,-22.2%,-12.6%
Oc1ccc(/C=C\c2cc(O)cc(O)c2)cc1,-41.5%[5.15 µM],/,/,/,/,5.2%
O=C(O)COc1ccc(/C=C/C(=O)c2ccc3ccccc3c2)cc1,-7.1%,-5.8%,-10.5%,-29.5%,-29.3%,28.2µM*
CCOc1ccccc1NC(=O)C1CCN(S(=O)(=O)Cc2ccccc2)CC1,14.6%[59 µM],106.9%,52.9%,33.4%,/,18.3%
Cc1ccc(S(=O)(=O)N2CCN(C(=O)c3cc(S(=O)(=O)N(C)C)ccc3N3CCCC3)CC2)cc1,?,30.2%,2.2%,-12.5%,1.9%,-4.8%
O=C1c2cccc(NCCCNCCO)c2C(=O)c2cccc(NCCCNCCO)c21,/,?,/,50.1µM*,2.4%,-29.2%
CCC1CC=CC2C1C(=O)N(Cc1ccccc1)C2c1ccc2ccccc2c1 (stereo not given),/,40.7%,/,-4.1%,/,-15.6%
COc1ccc2cc(C(=O)C3CCCN(C(=O)c4cnn(C(C)C)c4)C3)ccc2c1 (stereo not given),1.6%,4.5%,-21.8%,17.8µM*,23.8µM*,?
CCOc1ccc(C(=O)NCC(=O)OCc2ccc(F)cc2Cl)cc1,3.9%[59 µM],4.9%,6.1%,1.5%,-8.5%,-16.6%
C#CC1CN(Cc2ccccc2)CC(C#C)N1C (stereo not given),7.0%[12.7 µM],0.3%,?,-19.8%[57.1 µM],29.9µM*,-22.0%
CCN(Cc1ccccc1)Cc1ccc(OCc2ccccc2)cc1,/,-7.5%,?,28.2µM*,-2.0%,5.8%
COc1ccccc1/C=C1\SC(=S)N(CCC(=O)Nc2ccc(C(=O)O)c(O)c2)C1=O,50.1µM*,?,50.1µM*,?,?,?
Cc1c(/C(O)=C2/C(=O)C(=O)N(Cc3cccnc3)C2c2cccs2)cnn1-c1ccccc1 (stereo not given),?,16.5%,-31.3%,-24.8%,-5.7%,-5.2%
O=C(CSc1nc(Nc2ccc(F)cc2)c2ccccc2n1)c1ccc(F)cc1,-2.5%[59 µM],46.0%,23.6%,-17.0%,/,10.7%
Cc1ccc(S(=O)(=O)c2nc(Nc3ccccc3C#N)sc2Cl)cc1,7.94µM*,41.1%,-5.0%,11.2%,-5.0%,-0.1%
O=C(Nc1ccccc1)c1ccc(S(=O)(=O)N2CCCCC2)cc1,-0.7%[59 µM],33.6%,-1.3%,-16.3%,-5.1%,-14.8%
O=C(CNC(=O)c1ccncc1)OC(C(=O)Nc1cc(C(F)(F)F)ccc1Cl)c1ccccc1 (stereo not given),/,/,/,-19.2%,/,/
CCCCC(CC)CN1C(=O)/C(=C/c2ccncc2)SC1=S (stereo not given),/,?,?,28.2µM*,1.6%,-24.2%
COc1ccc(Cc2nnc(NS(=O)(=O)c3ccc([N+](=O)[O-])cc3)s2)cc1,39.8µM*,-30.6%,?,-33.8%,29.9µM*,-3.1%
